Laboratory results from PubChem BioAssay AID1159580 (chemical genetic matrix, 2015).
The campaign covered roughly 5,500 compounds. About 2,000 (36%) were called active. Inconclusive results (about 18%) are left out. Rule as the data show it: active = normalized growth mostly below about 0.91 (no sharp cut-off); inconclusive = no clear call, values can overlap the other calls; inactive = mostly above about 0.92. The list shows a part of the results.

Assay: chemical genetic growth profiling, strain panel (AID 1159580);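 also: tested at 20 µM; growth read once vehicle control cultures reached saturation at 30 °C; 1 = growth at the plate median or of vehicle wells; lower values mean less growth of the strain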
Conditions: growth OD

Measured: normalized growth

COC(=O)[C@]1(C)CC[C@]2(C)CC[C@]3(C)C4=CC=C5C(=CC(=O)C(O)=C5C)[C@]4(C)CC[C@@]3(C)[C@@H]2C1
active: S. cerevisiae deletion strains, locus YJR043C, strain POL32, stronger effect = lower value 0.646 | S. cerevisiae deletion strains, locus YJR075W, strain HOC1, stronger effect = lower value 0.794 | S. cerevisiae deletion strains, locus YKL160W, strain elf1, stronger effect = lower value 0.702 | S. cerevisiae deletion strains, locus YKL190W, strain CNB1, stronger effect = lower value 0.712 | S. cerevisiae deletion strains, locus YKR001C, strain vps1, stronger effect = lower value 0.793 | S. cerevisiae deletion strains, locus YLL001W, strain dnm1, stronger effect = lower value 0.729 | S. cerevisiae deletion strains, locus YLL026W, stronger effect = lower value 0.887 | S. cerevisiae deletion strains, locus YLR027C, strain aat2, stronger effect = lower value 0.719 | S. cerevisiae deletion strains, locus YLR039C, strain RIC1, stronger effect = lower value 0.406 | S. cerevisiae deletion strains, locus YLR058C, strain SHM2, stronger effect = lower value 0.615 | S. cerevisiae deletion strains, locus YLR221C, strain rsa3, stronger effect = lower value 0.752 | S. cerevisiae deletion strains, locus YLR258W, strain gsy2, stronger effect = lower value 0.802 | S. cerevisiae deletion strains, locus YLR262C, strain YPT6 (second series), stronger effect = lower value 0.394 | S. cerevisiae deletion strains, locus YLR262C, strain YPT6, stronger effect = lower value 0.45 | S. cerevisiae deletion strains, locus YLR268W, strain sec22, stronger effect = lower value 0.832 | S. cerevisiae deletion strains, locus YLR320W, strain mms22, stronger effect = lower value 0.495 | S. cerevisiae deletion strains, locus YLR330W, strain CHS5, stronger effect = lower value 0.64 | S. cerevisiae deletion strains, locus YLR342W, strain FKS1 (second series), stronger effect = lower value 0.71 | S. cerevisiae deletion strains, locus YLR342W, strain FKS1, stronger effect = lower value 0.59 | S. cerevisiae deletion strains, locus YLR357W, strain rsc2, stronger effect = lower value 0.824 | S. cerevisiae deletion strains, locus YLR370C, strain arc18, stronger effect = lower value 0.797 | S. cerevisiae deletion strains, locus YLR418C, strain cdc73, stronger effect = lower value 0.383 | S. cerevisiae deletion strains, locus YML016C, strain PPZ1, stronger effect = lower value 0.781 | S. cerevisiae deletion strains, locus YML032C, strain rad52, stronger effect = lower value 0.873 | S. cerevisiae deletion strains, locus YML120C, strain ndi1, stronger effect = lower value 0.819 | S. cerevisiae deletion strains, locus YMR058W, strain fet3, stronger effect = lower value 0.115 | S. cerevisiae deletion strains, locus YMR125W, strain sto1, stronger effect = lower value 0.812 | S. cerevisiae deletion strains, locus YMR205C, strain PFK2, stronger effect = lower value 0.56 | S. cerevisiae deletion strains, locus YMR223W, strain ubp8, stronger effect = lower value 0.85 | S. cerevisiae deletion strains, locus YMR231W, strain pep5, stronger effect = lower value 0.863 | S. cerevisiae deletion strains, locus YMR263W, strain SAP30, stronger effect = lower value 0.803 | S. cerevisiae deletion strains, locus YNL067W, strain RPL9B, stronger effect = lower value 0.803 | S. cerevisiae deletion strains, locus YNL071W, strain lat1, stronger effect = lower value 0.347 | S. cerevisiae deletion strains, locus YNL128W, strain TEP1, stronger effect = lower value 0.548 | S. cerevisiae deletion strains, locus YNL209W, strain ssb2, stronger effect = lower value 0.454 | S. cerevisiae deletion strains, locus YNL233W, strain BNI4, stronger effect = lower value 0.811 | S. cerevisiae deletion strains, locus YNL248C, strain rpa49, stronger effect = lower value 0.887 | S. cerevisiae deletion strains, locus YNL271C, strain bni1, stronger effect = lower value 0.894 | S. cerevisiae deletion strains, locus YNL307C, strain MCK1, stronger effect = lower value 0.754 | S. cerevisiae deletion strains, locus YNL322C, strain KRE1, stronger effect = lower value 0.772 | S. cerevisiae deletion strains, locus YNR049C, strain mso1, stronger effect = lower value 0.878 | S. cerevisiae deletion strains, locus YNR052C, strain pop2, stronger effect = lower value 0.888 | S. cerevisiae deletion strains, locus YOL006C, strain TOP1, stronger effect = lower value 0.317 | S. cerevisiae deletion strains, locus YOL147C, strain pex11, stronger effect = lower value 0.91 | S. cerevisiae deletion strains, locus YOR061W, strain CKA2, stronger effect = lower value 0.744 | S. cerevisiae deletion strains, locus YOR069W, strain VPS5, stronger effect = lower value 0.836 | S. cerevisiae deletion strains, locus YOR070C, strain gyp1, stronger effect = lower value 0.678 | S. cerevisiae deletion strains, locus YOR080W, strain dia2, stronger effect = lower value 0.757 | S. cerevisiae deletion strains, locus YOR083W, strain WHI5, stronger effect = lower value 0.757 | S. cerevisiae deletion strains, locus YOR106W, strain vam3, stronger effect = lower value 0.574 | S. cerevisiae deletion strains, locus YOR144C, strain elg1, stronger effect = lower value 0.908 | S. cerevisiae deletion strains, locus YOR184W, strain ser1, stronger effect = lower value 0.645 | S. cerevisiae deletion strains, locus YOR265W, strain rbl2, stronger effect = lower value 0.747 | S. cerevisiae deletion strains, locus YOR270C, strain vph1, stronger effect = lower value 0.472 | S. cerevisiae deletion strains, locus YOR290C, strain snf2, stronger effect = lower value 0.515 | S. cerevisiae deletion strains, locus YPL051W, strain arl3, stronger effect = lower value 0.448 | S. cerevisiae deletion strains, locus YPL078C, strain atp4, stronger effect = lower value 0.65 | S. cerevisiae deletion strains, locus YPL240C, strain hsp82, stronger effect = lower value 0.81 | S. cerevisiae deletion strains, locus YPL241C, strain CIN2, stronger effect = lower value 0.898 | S. cerevisiae deletion strains, locus YPR163C, strain tif3, stronger effect = lower value 0.888 | S. cerevisiae deletion strains, locus YPR167C, strain met16, stronger effect = lower value 0.917 | S. cerevisiae deletion strains, strain wtn01, stronger effect = lower value 0.894 | S. cerevisiae strains, strain wild type, stronger effect = lower value 0.572
inactive: S. cerevisiae deletion strains, locus YKL009W, strain mrt4, stronger effect = lower value 1.06 | S. cerevisiae deletion strains, locus YKL068W, stronger effect = lower value 0.961 | S. cerevisiae deletion strains, locus YKL085W, strain MDH1 (second series), stronger effect = lower value 1.01 | S. cerevisiae deletion strains, locus YKL085W, strain MDH1, stronger effect = lower value 1.01 | S. cerevisiae deletion strains, locus YKR026C, strain gcn3, stronger effect = lower value 0.941 | S. cerevisiae deletion strains, locus YKR091W, strain srl3, stronger effect = lower value 0.995 | S. cerevisiae deletion strains, locus YLL041C, strain sdh2, stronger effect = lower value 0.929 | S. cerevisiae deletion strains, locus YLR102C, strain apc9, stronger effect = lower value 0.983 | S. cerevisiae deletion strains, locus YLR371W, strain rom2, stronger effect = lower value 0.948 | S. cerevisiae deletion strains, locus YLR384C, strain iki3, stronger effect = lower value 0.96 | S. cerevisiae deletion strains, locus YML124C, strain tub3, stronger effect = lower value 0.956 | S. cerevisiae deletion strains, locus YMR078C, strain ctf18, stronger effect = lower value 0.934 | S. cerevisiae deletion strains, locus YMR307W, strain GAS1, stronger effect = lower value 0.65 | S. cerevisiae deletion strains, locus YNL250W, strain rad50, stronger effect = lower value 0.934 | S. cerevisiae deletion strains, locus YNL298W, strain CLA4, stronger effect = lower value 0.957 | S. cerevisiae deletion strains, locus YNL322C, strain KRE1 (second series), stronger effect = lower value 0.978 | S. cerevisiae deletion strains, locus YOL012C, strain htz1 0.412 | S. cerevisiae deletion strains, locus YOR001W, strain rrp6, stronger effect = lower value 0.918 | S. cerevisiae deletion strains, locus YOR136W, strain idh2, stronger effect = lower value 0.961 | S. cerevisiae deletion strains, locus YOR316C, strain cot1, stronger effect = lower value 0.962 | S. cerevisiae deletion strains, locus YPL106C, strain sse1, stronger effect = lower value 0.854 | S. cerevisiae deletion strains, locus YPR119W, strain clb2, stronger effect = lower value 0.957 | S. cerevisiae deletion strains, locus YPR141C, strain kar3, stronger effect = lower value 0.943
